Assay outcomes: PubChem BioAssay, Broad Institute
STK33 inh: STK33 kinase inhibitors, primary screen, biochemical, luminescence, ADP-Glo, MBP substrate; inhibition, % at 12.5 µM; hit rate 0.44% among 27,000; in the data active means inhibition above about 20%; inconclusive means no clear call, values can overlap the other calls
Target sequence (Q9BYT3 whole entry, looked up): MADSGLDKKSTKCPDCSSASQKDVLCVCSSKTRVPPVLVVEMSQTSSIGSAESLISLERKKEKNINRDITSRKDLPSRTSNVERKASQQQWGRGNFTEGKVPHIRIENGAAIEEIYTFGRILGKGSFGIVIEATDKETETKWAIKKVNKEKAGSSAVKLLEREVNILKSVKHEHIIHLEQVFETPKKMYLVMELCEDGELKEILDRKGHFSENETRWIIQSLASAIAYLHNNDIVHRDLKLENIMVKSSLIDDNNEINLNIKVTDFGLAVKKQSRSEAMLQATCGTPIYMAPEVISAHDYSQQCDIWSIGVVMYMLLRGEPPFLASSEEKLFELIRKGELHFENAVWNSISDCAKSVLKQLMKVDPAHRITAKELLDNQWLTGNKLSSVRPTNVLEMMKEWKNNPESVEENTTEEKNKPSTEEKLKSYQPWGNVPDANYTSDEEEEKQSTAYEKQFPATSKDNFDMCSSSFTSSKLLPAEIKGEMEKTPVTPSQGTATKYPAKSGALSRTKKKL
ID4 SMM: binders of human ID4 protein, primary screen, biochemical, small molecule microarray, single point | DNA-binding protein inhibitor ID-4 (Homo sapiens), P47928 | Flag-ID4 binding, fluorescence F/B | calls only | hit rate 1.2% among 31,000; call rule not given here;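 further: a binder raises fluorescence above local background on the spot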
mut p53 react: mutant p53 pathway re-activators, primary screen, cell-based, SW480, luciferase, single point, HTS. SW480 PUMA-promoter luciferase, p53 mutant reactivation. activation, % at 9.98 µM. hit rate 1.5% among 28,000; in the data active means activation above about 52%; inconclusive means no clear call, values can overlap the other calls
An asterisk follows results filed as active; i = inactive; ? = inconclusive; · = no result shown; + = active, no number. A selection: hits, their analogues and other compounds. The true share with any hit is near 2%.

SMILES | STK33 inh | ID4 SMM | mut p53 react
O=S(=O)(N[C@@H]1CCCN(Cc2cccc(OCCO)c2)C1)c1ccc(-c2ccccc2)cc1 | -1 | i | ·
COc1ccc(S(=O)(=O)Nc2cccc(N(C)S(C)(=O)=O)c2)cc1OC | -1 | i | -9
O=C(COc1cc(Cl)c(Cl)cc1Cl)NCc1ccco1 | -5 | i | 56*
Cc1ccc([N+](=O)[O-])cc1N(CC(=O)O)S(C)(=O)=O | 0 | i | -13
O=c1c(O)c(-c2cc(O)c(O)c(O)c2)oc2cc(O)cc(O)c12 | 36* | i | 15
COc1cccc(NC(N)=O)c1 | -1 | · | ·
COc1cc2c(cc1NC(=O)CSc1nnnn1C)oc1ccccc12 | 1 | i | 147*
COc1ccc(OC)c(N(CC(=O)Nc2c(F)cccc2F)S(C)(=O)=O)c1 | -3 | i | -10
COCCNC(=O)c1cc(-c2cccnc2)nc2ccc(Br)cc12 | 5 | i | 12
CCOc1cc(S(=O)(=O)NCc2ccco2)ccc1Cl | 3 | i | -1
Cc1ccccc1OC(C)c1nc(-c2ccccn2)no1 (configuration not stated) | -1 | i | 116*
CNC[C@H]1Oc2ccc(NS(C)(=O)=O)cc2C(=O)N([C@H](C)CO)C[C@@H]1C | · | + | 7
C[C@@H]1CN([C@@H](C)CO)C(=O)Cc2cc(NC(=O)CCCN(C)C)ccc2O[C@H]1CN(C)C(=O)Nc1ccc(F)cc1 | · | + | 5
CN(C)S(=O)(=O)c1ccc2c(c1)/C(=C/c1cc3c([nH]1)CCCC3)C(=O)N2 | 22 | i | ·
COc1cc(OC)c(O[C@@H]2O[C@H](COC(=O)c3cc(O)c(O)c(O)c3)[C@@H](O)[C@H](O)[C@H]2O)c(OC)c1 | 0 | i | -6
CN(C)CCCC[C@@H]1NC(=O)[C@H]2C[C@@H](C(=O)NCCCCCN)[C@@H](c3cccc(OCCO)c3)N2C1=O | -3 | · | ·
COc1cc(O)c2c(=O)c(-c3ccc(O)cc3)coc2c1 | 4 | · | ·
CN1C(=O)C2C=CC=CC2N=C1SCc1ccccc1F (configuration not stated) | · | i | 1
CC(C)c1ccc(NN2C(=O)CC(c3ccccc3)C2=O)cc1 (configuration not stated) | -1 | · | ·
CC1CCC(C(C)C)C(N(Cc2ccccc2)C(=O)c2cccs2)C1 (configuration not stated) | 0 | · | ·
CC(=O)Nc1ccc(NC(=O)COc2ccccc2C(=O)Nc2cccc(C)c2C)cc1 | -4 | + | -15
C[C@@H]1CN([C@@H](C)CO)C(=O)c2cc(NC(=O)CCCN(C)C)ccc2O[C@@H]1CN(C)Cc1ccc(C(=O)O)cc1 | · | + | -2
COc1cc(C(=O)Nc2ccc(Oc3ncnc4sc(C)c(C)c34)cc2)cc(OC)c1OC | 0 | i | 17
O=C(CCCC(=O)Nc1ccc2ccccc2c1)Nc1ccc2ccccc2c1 | 2 | i | -5
COc1cc(OC)c(C2=NOC(C(=O)Nc3sc4c(c3C#N)CCC4)C2)cc1Cl (configuration not stated) | -3 | i | -6
SMILES | STK33 inh | ID4 SMM | mut p53 react
CNC[C@H]1Oc2ccc(NS(C)(=O)=O)cc2C(=O)N([C@@H](C)CO)C[C@@H]1C | 0 | · | ·
N#C/C(=C/c1ccc(O)c(O)c1)C(=O)OC/C=C/c1ccccc1 | -1 | i | 36
O=C1O[C@H](c2ccccc2)[C@H](c2ccccc2)N2[C@H]1[C@@H](C(=O)N1CCCCCCC1)[C@]1(C(=O)Nc3ccc(C#CC4=CCCCC4)cc31)[C@H]2c1ccccc1OCCO | 22* | i | ·
Cc1ccc2nc(-c3cccc(NC(=O)COc4ccc([N+](=O)[O-])cc4)c3)oc2c1 | 7 | i | 72*
COC(=O)c1cccc(O)c1C(=O)c1c(O)cc(C)cc1O | -10 | i | 16
Cc1c(Cl)cccc1NC(=O)Nc1cccc(Cn2cccn2)c1 | 0 | i | 5
O=C(NCc1ccc(F)cc1)[C@H]1C[C@H]2C(=O)N3CCC[C@H]3C(=O)N2[C@H]1c1cccc(OCCO)c1 | 1 | + | ·
CNC[C@@H]1OCCCC[C@H](C)Oc2ccc(NS(=O)(=O)c3cccs3)cc2C(=O)N([C@@H](C)CO)C[C@H]1C | · | i | -1
O=C1Nc2ccc(Br)cc2/C1=C/c1cc2c([nH]1)CCCC2 | 72* | · | 9
CC1OC(OC2C(O)C(CO)OC(O[C@H]3CC[C@@]4(C)C(CC[C@]5(C)C4CC=C4C6CC(C)(C)CC[C@]6(C(=O)OC6OCC(OC7OCC(O)C(O)C7O)C(O)C6O)CC[C@]45C)C3(C)C)C2O)C(O)C(OC2OCC(O)(CO)C2O)C1O (some centres not stated) | -1 | i | ·
COC(=O)c1ccccc1NC(=O)Cc1coc2c(C)c(C)ccc12 | -1 | i | -3
O=C(Cn1c(COc2ccccc2)nc2ccccc21)N1CCOCC1 | 1 | i | -12
CC1C[C@@]23CC4C(C)(C)[C@@]5(C[C@]4(CN2C1=O)N(C)C3=O)C(=O)Nc1c5ccc2c1C(=O)CC(C)(C)O2 (some centres not stated) | -2 | · | ·
COc1cc(/C=C2/SC(=Nc3cc(C)cc(C)c3)NC2=O)cc(Br)c1OC | 0 | · | ·
Cc1c(C)c(C)c(S(=O)(=O)N2CCCC2)c(C)c1C | -1 | · | ·
COc1ccc(OC)c(NC(=O)CN(c2ccccc2Br)S(C)(=O)=O)c1 | 0 | i | -17
CNC[C@H]1Oc2cc(Br)ccc2S(=O)(=O)N([C@H](C)CO)C[C@H]1C | · | + | ·
C/C=C(\C)C(=O)OC1C(OC(=O)/C=C(/C)CC(=O)O)C2(CO)C(O)CC3(C)C(=CCC4C5(C)CCC(OC6OC(C(=O)O)C(O)C(OC7OC(C)C(O)C(OC8OC(CO)C(O)C(O)C8O)C7O)C6O)C(C)(C)C5CCC43C)C2CC1(C)C (configuration not stated) | -4 | · | ·
O=C(CCc1ccc(O)cc1)CC(CCc1ccc(O)cc1)O[C@@H]1O[C@H](CO)[C@@H](O)[C@H](O)[C@H]1O (some centres not stated) | 0 | i | ·
O=C(CSc1nnc(-c2ccncc2)o1)Nc1cccc(C(F)(F)F)c1 | 2 | i | 20
N#Cc1c(NC(=O)c2cc3nc(-c4ccco4)cc(C(F)(F)F)n3n2)sc2c1CCCCC2 | 1 | i | -9
O=C(COc1ccccc1)Nc1ccc2oc(-c3ccc(Cl)cc3Cl)nc2c1 | -1 | i | 0
CCC(Sc1nc(C)cc(C)n1)C(=O)Nc1ccc(-c2nc3ccc(C)cc3s2)cc1 (configuration not stated) | 2 | i | 85*
Cc1cc(OCc2nc3ccccc3s2)ccc1NC(=O)Nc1cccc(Cl)c1 | -2 | i | -5
COC(=O)c1cn(CC(N)=O)c2ccccc12 | 0 | i | -1
SMILES | STK33 inh | ID4 SMM | mut p53 react
CCCN(C)C[C@H]1OCc2cn(nn2)CCCC(=O)N([C@H](C)CO)C[C@H]1C | · | + | ·
OCc1c[nH]c2ccccc12 | 4 | i | -9
O=S(=O)(N[C@@H]1CCCN(Cc2cccc(OCCO)c2)C1)c1cc(C(F)(F)F)ccc1Cl | -1 | · | ·
N#Cc1c(NC(=O)c2ccc(COc3ccccc3Cl)o2)sc2c1CCCC2 | 2 | i | 4
O=C(CSc1nnc(-c2ccco2)n1-c1cccc2ccccc12)Nc1ccc(C(=O)O)cc1 | -1 | + | 3
Cc1nn(CC(O)COc2ccc3ccccc3c2)c(C)c1Br (configuration not stated) | 2 | i | -6
